Test results from the supplement of paper PMC11732987, “Enantioselective OTUD7B fragment discovery through chemoproteomics screening and high-throughput optimisation” (Communications Chemistry, 2025).

What was measured:
Test in all cases: log2 ratio of Biotin-Ahx-Ub-VS probe labelling (fragment/DMSO); higher = less target engagement (more negative = stronger competition), active = hit call of the paper (q ≤ 0.05, log2 ratio ≤ -1)
Conditions in all cases: compound concentration: 200 uM; treatment time: 3 h
[1] = biological target: USP34 (UniProt Q70CQ2)
Method in brief: (§1)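 The table lists average log2 ratios of fragment over vehicle, from an unpaired t-test on global-median-normalised Spectronaut label-free quantities. Proteins with ≥2 unique peptides were used. Samples were HEK293T lysate (495 µg) treated in triplicate with fragment at 200 µM or vehicle for 3 h, then with Biotin-Ahx-Ub-VS (0.5 µM final) for 1 h, with labelled DUBs NeutrAvidin-enriched and run by diaPASEF LC-MS/MS.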

[2] = biological target: T1, USP36 (UniProt Q9P275)
T1 sequence (whole entry): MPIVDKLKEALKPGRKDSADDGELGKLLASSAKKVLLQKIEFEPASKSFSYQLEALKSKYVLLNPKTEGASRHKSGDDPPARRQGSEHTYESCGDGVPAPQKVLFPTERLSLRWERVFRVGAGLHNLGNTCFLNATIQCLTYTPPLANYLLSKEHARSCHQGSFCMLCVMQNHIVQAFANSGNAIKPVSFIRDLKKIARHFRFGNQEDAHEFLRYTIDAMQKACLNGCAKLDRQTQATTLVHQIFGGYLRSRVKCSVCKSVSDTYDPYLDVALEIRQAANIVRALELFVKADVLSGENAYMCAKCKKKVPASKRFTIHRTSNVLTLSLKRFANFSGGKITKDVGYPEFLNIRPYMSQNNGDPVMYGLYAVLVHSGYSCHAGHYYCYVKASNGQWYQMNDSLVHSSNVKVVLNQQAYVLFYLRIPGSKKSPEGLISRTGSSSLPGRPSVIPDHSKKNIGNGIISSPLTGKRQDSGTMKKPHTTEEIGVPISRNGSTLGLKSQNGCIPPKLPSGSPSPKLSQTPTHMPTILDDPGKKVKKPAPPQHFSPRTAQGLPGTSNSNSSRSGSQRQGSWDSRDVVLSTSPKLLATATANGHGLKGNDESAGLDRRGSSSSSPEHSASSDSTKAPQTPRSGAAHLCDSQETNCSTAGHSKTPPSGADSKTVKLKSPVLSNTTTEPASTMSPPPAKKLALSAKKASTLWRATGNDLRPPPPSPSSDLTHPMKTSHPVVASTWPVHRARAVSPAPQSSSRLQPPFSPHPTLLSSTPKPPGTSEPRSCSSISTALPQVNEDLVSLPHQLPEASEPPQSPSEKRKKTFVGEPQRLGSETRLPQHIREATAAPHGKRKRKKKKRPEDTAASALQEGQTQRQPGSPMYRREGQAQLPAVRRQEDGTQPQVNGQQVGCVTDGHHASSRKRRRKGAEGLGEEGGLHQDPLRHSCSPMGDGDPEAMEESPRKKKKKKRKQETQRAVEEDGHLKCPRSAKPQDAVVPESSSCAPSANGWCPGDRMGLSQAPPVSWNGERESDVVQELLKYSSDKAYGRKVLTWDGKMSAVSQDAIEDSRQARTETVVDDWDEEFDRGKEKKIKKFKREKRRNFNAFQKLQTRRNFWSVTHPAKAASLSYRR
Method in brief: as §1

[3] = biological target: T2, USP38 (UniProt Q8NB14)
T2 sequence (whole entry): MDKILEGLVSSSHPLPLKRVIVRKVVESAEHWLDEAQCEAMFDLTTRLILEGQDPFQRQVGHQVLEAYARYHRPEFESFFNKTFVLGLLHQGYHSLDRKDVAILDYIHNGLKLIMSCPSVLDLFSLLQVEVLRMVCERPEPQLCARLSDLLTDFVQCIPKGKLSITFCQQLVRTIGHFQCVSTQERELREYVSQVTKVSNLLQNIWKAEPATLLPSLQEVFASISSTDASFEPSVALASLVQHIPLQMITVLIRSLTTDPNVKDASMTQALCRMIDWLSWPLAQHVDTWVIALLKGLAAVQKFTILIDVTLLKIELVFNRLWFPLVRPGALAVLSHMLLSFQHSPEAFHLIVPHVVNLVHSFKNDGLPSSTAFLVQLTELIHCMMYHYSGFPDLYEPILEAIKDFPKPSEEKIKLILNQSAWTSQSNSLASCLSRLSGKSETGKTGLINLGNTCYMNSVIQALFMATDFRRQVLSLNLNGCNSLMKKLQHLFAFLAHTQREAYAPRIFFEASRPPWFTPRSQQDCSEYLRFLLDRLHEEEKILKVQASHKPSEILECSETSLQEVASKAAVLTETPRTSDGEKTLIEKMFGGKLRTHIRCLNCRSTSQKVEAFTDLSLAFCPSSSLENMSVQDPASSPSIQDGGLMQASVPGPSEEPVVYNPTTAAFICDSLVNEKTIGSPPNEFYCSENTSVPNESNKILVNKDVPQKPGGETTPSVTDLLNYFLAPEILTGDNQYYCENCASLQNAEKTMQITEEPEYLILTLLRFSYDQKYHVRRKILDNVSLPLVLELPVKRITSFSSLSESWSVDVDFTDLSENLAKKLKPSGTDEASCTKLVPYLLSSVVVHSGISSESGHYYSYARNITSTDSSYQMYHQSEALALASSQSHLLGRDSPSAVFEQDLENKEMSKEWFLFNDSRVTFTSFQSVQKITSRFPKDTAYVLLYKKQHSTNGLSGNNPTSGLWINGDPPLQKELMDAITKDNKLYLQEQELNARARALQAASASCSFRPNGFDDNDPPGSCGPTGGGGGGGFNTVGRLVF
Method in brief: as §1

[4] = biological target: T3, USP39 (UniProt Q53GS9)
T3 sequence (whole entry): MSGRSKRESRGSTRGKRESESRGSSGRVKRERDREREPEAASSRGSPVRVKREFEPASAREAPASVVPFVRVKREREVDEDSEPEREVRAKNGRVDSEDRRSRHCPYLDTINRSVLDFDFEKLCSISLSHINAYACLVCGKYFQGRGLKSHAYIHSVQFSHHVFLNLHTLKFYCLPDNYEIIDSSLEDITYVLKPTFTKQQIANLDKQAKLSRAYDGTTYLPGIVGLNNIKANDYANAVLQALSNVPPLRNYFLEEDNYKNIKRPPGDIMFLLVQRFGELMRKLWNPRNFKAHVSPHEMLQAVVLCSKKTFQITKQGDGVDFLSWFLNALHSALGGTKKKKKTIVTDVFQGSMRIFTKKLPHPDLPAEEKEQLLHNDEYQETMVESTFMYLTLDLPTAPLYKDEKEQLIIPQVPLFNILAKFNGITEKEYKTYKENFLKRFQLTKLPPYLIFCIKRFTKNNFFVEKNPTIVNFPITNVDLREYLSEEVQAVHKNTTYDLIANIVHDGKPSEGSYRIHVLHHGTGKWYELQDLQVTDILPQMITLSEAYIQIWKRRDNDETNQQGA
Method in brief: as §1

[5] = biological target: T4, USP4 (UniProt Q13107)
T4 sequence (whole entry): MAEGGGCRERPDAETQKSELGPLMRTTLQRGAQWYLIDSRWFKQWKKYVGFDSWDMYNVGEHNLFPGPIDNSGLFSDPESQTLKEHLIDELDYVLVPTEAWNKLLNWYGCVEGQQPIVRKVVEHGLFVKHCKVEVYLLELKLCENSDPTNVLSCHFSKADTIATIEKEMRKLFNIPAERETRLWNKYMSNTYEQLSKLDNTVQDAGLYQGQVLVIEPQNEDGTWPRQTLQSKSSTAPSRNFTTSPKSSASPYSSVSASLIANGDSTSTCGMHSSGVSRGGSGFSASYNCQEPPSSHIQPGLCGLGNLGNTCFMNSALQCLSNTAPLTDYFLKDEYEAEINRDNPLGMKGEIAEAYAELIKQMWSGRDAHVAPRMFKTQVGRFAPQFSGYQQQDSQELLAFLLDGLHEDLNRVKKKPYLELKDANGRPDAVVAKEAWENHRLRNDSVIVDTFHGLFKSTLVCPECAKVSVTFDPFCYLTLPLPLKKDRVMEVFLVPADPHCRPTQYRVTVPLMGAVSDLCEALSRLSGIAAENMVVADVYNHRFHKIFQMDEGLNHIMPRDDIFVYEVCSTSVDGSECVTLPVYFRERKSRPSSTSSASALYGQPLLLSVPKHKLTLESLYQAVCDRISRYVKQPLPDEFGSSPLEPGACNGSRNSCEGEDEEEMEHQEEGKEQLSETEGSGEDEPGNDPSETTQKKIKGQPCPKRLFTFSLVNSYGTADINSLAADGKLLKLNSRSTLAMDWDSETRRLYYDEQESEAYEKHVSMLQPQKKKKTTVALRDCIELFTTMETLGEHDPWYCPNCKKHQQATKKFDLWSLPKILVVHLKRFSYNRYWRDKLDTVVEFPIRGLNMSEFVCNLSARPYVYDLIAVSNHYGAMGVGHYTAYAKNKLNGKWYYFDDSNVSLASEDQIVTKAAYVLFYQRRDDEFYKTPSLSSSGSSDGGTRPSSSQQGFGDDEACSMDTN
Method in brief: as §1

Measured: log2 ratio of Biotin-Ahx-Ub-VS probe labelling

USP34, sequence (Q70CQ2 whole entry, the tested form may be a part): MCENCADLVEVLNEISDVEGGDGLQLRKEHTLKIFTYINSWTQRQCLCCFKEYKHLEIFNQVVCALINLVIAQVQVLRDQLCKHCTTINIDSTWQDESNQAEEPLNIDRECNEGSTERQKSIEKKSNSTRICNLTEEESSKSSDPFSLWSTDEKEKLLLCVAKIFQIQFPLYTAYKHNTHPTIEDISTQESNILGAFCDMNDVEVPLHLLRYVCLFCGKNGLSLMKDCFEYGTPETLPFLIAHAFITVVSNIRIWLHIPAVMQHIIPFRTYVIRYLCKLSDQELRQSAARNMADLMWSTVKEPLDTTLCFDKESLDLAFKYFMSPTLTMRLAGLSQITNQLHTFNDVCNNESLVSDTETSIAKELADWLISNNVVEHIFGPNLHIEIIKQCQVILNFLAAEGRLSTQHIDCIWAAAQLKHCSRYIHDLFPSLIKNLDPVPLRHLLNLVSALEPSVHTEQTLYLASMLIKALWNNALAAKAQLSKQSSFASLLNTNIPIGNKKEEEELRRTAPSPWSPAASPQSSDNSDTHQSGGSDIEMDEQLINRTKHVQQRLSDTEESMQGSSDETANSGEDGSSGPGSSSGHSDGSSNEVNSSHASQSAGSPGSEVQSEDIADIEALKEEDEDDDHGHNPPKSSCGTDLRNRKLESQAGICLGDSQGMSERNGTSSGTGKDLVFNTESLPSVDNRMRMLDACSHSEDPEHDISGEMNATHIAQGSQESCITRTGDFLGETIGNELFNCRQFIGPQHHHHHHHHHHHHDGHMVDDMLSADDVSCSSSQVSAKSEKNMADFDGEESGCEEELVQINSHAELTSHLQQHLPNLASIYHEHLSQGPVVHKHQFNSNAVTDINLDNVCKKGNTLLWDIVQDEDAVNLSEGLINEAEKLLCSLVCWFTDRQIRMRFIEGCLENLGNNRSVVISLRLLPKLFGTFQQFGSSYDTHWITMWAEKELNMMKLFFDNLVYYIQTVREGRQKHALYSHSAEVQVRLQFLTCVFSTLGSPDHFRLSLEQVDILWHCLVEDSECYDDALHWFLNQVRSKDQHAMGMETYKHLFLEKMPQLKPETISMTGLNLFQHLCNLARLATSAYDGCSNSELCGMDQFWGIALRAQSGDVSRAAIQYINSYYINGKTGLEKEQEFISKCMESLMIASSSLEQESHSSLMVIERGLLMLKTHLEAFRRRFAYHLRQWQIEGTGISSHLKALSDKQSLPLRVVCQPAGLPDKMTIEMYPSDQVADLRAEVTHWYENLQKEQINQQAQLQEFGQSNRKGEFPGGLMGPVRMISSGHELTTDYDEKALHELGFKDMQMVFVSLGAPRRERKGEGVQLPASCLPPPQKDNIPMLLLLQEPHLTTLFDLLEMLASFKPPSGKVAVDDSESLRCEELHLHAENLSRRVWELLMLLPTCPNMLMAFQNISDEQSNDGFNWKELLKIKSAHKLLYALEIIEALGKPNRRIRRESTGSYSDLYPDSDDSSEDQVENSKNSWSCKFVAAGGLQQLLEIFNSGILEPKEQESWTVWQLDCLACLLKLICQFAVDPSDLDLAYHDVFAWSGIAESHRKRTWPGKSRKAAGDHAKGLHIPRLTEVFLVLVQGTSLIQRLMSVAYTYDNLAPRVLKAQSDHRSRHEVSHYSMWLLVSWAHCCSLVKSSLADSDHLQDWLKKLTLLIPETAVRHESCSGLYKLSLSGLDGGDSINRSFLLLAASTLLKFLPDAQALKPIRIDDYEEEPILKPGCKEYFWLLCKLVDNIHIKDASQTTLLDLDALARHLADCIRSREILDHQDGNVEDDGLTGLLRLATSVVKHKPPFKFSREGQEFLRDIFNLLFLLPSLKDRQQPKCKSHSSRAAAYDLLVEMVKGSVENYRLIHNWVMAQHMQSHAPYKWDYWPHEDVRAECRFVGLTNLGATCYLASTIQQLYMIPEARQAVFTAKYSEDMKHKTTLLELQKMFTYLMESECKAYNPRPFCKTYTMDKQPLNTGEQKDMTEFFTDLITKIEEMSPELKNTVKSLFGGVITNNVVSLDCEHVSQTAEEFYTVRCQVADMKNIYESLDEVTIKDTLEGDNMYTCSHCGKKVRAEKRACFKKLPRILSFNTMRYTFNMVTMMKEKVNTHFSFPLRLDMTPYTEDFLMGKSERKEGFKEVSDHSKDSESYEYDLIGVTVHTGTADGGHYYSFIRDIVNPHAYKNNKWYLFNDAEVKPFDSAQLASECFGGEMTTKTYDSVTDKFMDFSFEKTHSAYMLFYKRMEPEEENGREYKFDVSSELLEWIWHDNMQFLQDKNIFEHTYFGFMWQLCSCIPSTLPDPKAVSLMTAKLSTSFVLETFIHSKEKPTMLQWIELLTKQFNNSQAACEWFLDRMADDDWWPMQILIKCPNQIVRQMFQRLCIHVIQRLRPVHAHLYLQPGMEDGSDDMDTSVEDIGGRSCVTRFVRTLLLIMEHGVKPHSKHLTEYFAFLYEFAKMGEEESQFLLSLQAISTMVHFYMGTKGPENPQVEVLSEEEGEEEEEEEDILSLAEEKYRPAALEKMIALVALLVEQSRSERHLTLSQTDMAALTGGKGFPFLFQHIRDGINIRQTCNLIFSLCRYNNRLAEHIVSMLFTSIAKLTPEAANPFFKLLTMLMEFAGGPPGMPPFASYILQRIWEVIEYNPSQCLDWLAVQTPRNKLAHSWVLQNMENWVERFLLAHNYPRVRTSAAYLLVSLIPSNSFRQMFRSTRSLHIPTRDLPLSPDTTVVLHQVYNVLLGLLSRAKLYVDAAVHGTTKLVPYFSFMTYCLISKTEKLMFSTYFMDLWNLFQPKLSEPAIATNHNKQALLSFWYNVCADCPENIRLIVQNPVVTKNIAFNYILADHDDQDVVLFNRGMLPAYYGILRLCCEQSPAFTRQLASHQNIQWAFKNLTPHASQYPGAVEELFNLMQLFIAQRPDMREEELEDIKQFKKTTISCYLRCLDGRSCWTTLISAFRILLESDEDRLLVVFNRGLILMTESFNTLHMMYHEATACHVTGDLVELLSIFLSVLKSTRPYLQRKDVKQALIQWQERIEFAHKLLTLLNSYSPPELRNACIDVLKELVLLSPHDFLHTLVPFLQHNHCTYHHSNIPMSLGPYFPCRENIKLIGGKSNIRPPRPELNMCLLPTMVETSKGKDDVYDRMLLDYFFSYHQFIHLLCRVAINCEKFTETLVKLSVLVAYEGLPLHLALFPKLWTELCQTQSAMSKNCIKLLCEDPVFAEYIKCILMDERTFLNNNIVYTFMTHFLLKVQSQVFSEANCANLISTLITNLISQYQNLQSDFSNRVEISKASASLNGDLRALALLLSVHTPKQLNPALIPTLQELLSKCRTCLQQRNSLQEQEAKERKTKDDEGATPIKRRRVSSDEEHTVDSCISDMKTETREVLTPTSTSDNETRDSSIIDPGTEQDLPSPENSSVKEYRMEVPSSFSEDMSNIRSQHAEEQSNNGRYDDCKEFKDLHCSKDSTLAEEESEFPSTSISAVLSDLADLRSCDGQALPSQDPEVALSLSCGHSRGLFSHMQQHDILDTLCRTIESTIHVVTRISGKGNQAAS

Cl.Cn1ncc2c1CC(NC(=O)CCl)CC2 (stereo not given)
inactive: [1] 0.0665 | [2] -0.0622 | [3] 0.034 | [4] -0.0219 | [5] 0.0879
